“And” between values parts separate entries of the source, which are not always exact repeats. Identical values can stand only once. The panel holds about 83,000 compounds, 20% with a hit somewhere; the sample as a whole holds those more often.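 A percent growth of 40 corresponds to 60% growth inhibition; 0 means no net growth; -100 means all cells died. Active threshold: below 10.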 Where a structure was tested more than once in an assay, its records may differ in their call. The source made the active and inactive calls.
What follows are compounds tested on SR leukemia (assay: NCI-60 one-dose screen, 48 h (100 = growth as untreated, 0 = no growth, -100 = all killed)). Conditions: 10 µM unless noted.

SMILES	growth
O=[N+]([O-])c1ccccc1/C=N\Nc1ccccc1	98.5% (inactive) and 51.8% (inactive)
CCN(CC)CCNc1cc(-c2cccc(OC(F)(F)F)c2)nc2ccc(N3CCCC3)cc12	-29.4% (active) and -36.8% (active) and -10.8% (active)
CC(=O)Nc1cc(S(=O)(=O)O)cc2cc(S(=O)(=O)O)c(N=Nc3ccccc3)c(O)c12	98.8% (inactive) and 92.1% (inactive)
CC(C)CNC(=O)c1ccccc1C(=O)NC1(C(=O)NCC(C)C)CCCC1	110% (inactive) and 90.5% (inactive)
COc1cc2nc(N3CCN(C(=O)C4COc5ccccc5O4)CC3)nc(N)c2cc1OC (centres undefined)	70.4% (inactive) and 83.6% (inactive)
O=C(Cc1cccc2ccccc12)N/N=C/c1ccc2c(c1)CCC2	23% (inactive)
CC1=C(/C=C/C(C)=C/C=C/C(C)=C/C(=O)O)C(C)(C)CCC1	68.5% (inactive) and 87.1% (inactive) and 68.1% (inactive)
O=C(Nc1ccc(Br)cc1)c1cc(Br)ccc1O	1.42% (active)
Cc1cc(-c2ccc(NS(=O)(=O)c3ccccc3)c(C)c2)ccc1NS(=O)(=O)c1ccccc1	49.2% (inactive) and 59.7% (inactive)
O=C(CCl)c1ccc2c(c1)Nc1ccccc1S2	13.6% (inactive) and 6.19% (active)
CC1CCCc2sc3nc(NNC(=O)c4cnccn4)n(-c4ccccc4)c(=O)c3c21 (centres undefined)	1.65% (active) and 26.4% (inactive)
Cc1cc(O)c(C(C)C)cc1N	97.1% (inactive) and 115% (inactive)
COc1ccc2cc3[n+](cc2c1OC)CCc1cc2c(cc1-3)OCO2	50% (inactive) and 68.8% (inactive)
COc1c(/C(C)=N/N=c2sc(C(C)=O)nn2-c2ccc(Cl)cc2)c(Oc2ccccc2)c(OC)c2occc12	107% (inactive) and 104% (inactive)
OC(COc1cccc2ccccc12)CN1CCN(c2ccc(Cl)cc2)CC1 (centres undefined)	113% (inactive) and 75.2% (inactive)
CNc1ccc2nc3ccc(=[N+](C)C)cc-3sc2c1	20.3% (inactive) and 28.5% (inactive)
CC1=NN(c2ccccc2)C(=O)C1C(=O)c1ccccc1 (centres undefined)	82.7% (inactive)
OCCN1CCN(CCO)CC1	99.5% (inactive) and 117% (inactive) and 98.8% (inactive)
CC1=CCC2CC1C2(C)C (centres undefined)	96.9% (inactive) and 91.4% (inactive)
COc1cc(/C=N/Nc2nc3c([nH]2)c(=O)n(C)c(=O)n3C)ccc1O	89% (inactive) and 85.3% (inactive)

SMILES	growth
S=C(S)N1CCCC1	65.2% (inactive) and 83.6% (inactive)
CC(=O)Oc1cc(C(=O)O)cc(OC(C)=O)c1OC(C)=O	117% (inactive) and 101% (inactive)
CCN(CC)C(=O)c1cccnc1	90.5% (inactive)
O=C(Nc1cccc(Cl)c1)c1cc2ccccc2cc1O	23.4% (inactive) and 3.87% (active)
Cn1c(SSc2ccc(-c3cccnc3)n2C)ccc1-c1cccnc1	86.8% (inactive) and 58.3% (inactive)
CN1CCN(CCC=C2c3ccccc3Sc3ccc(S(=O)(=O)N(C)C)cc32)CC1	2.47% (active)
Oc1c(Cl)cc(Cl)cc1Sc1cc(Cl)cc(Cl)c1O	42.1% (inactive) and 77.1% (inactive) and 107% (inactive)
Cn1c(=O)n(-c2ccc(C(C)(C)C#N)cc2)c2c3cc(-c4cnc5ccccc5c4)ccc3ncc21	2.04% (active) and -5.13% (active)
O=C(N/N=C/c1ccccc1)N/N=C/c1ccccc1	93.8% (inactive) and 106% (inactive)
COc1ccc(-c2cn[nH]c2-c2cc(OC)c(OC)c(OC)c2)cc1N	12% (inactive) and 19.5% (inactive)
C1CCCCNCCC1	110% (inactive)
COc1ccccc1C(C)=O	95.8% (inactive) and 86% (inactive)
NS(=O)(=O)c1cc2c(cc1Cl)NC(C(Cl)Cl)NS2(=O)=O (centres undefined)	99.8% (inactive)
O=C(Oc1cccc(OC(=O)c2ccccc2)c1)c1ccccc1	94.4% (inactive)
CC1(c2ccc3ccccc3c2)CCC(=O)O1 (centres undefined)	92.2% (inactive)
CC1=C(/C=C/C(C)=C/C=C/C(C)=C/C=N/NC(=S)NC(=S)N/N=C/C=C(C)/C=C/C=C(C)/C=C/C2=C(C)CCCC2(C)C)C(C)(C)CCC1	23.6% (inactive) and 1.02% (active)
CCCCOc1cc(C(=O)NCCN(CC)CC)c2ccccc2n1	101% (inactive) and 93% (inactive)
COc1cc2c(c(OC)c1OC)-c1ccc(OC)c(=O)cc1[C@@H](NC(C)=O)CC2	4.98% (active) and 2.6% (active) and 5.4% (active)
CN1CCN(c2ccc3nc(-c4c(N)c5c(F)cccc5[nH]c4=O)[nH]c3c2)CC1	-11.8% (active) and 1.99% (active)
